Experimental data reported in PubChem BioAssay.
Calls of active or inactive are those of the source.

How the values were obtained:
[1] = binders of probe aFSTL3 on microarray, primary screen, stem cell growth factor project, biochemical, small-molecule microarray, fluorescence 635/667 (AID 1064); conditions: higher = more signal;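 also: measures binding of the biotinylated anti-FSTL3 antibody to printed compounds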
[2] = binders from COS7 lysate, DM2A8 probe, primary screen, torsin A project, cell lysate, small-molecule microarray, fluorescence 635/667 (AID 1065); conditions: higher = more signal, COS7 lysate expressing mutant human TOR1A
[3] = binders of probe aFGF2 on microarray, primary screen, stem cell growth factor project, biochemical, small-molecule microarray, fluorescence 635/667 (AID 1067); conditions: higher = more signal;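 also: measures binding of biotinylated aFGF2 protein to printed compounds on slides; z-score merges feature fluorescence and signal-to-noise across triplicate slides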
[4] = binders of probe aFGF10 on microarray, primary screen, stem cell growth factor project, biochemical, small-molecule microarray, fluorescence 635/667 (AID 1071); conditions: higher = more signal;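 also: score merges 667 nm spot intensity and signal to noise from triplicate slides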
[5] = target: Neurogenic locus notch homolog protein 2 (Homo sapiens) (UniProt Q04721); assay: Notch2 binders on small-molecule microarrays, primary screen, biochemical, small-molecule microarray, 635 nm fluorescence, stem cell growth factors (AID 1073); conditions: Notch2 binding, higher = more signal
[6] = target: Pro-neuregulin-1, membrane-bound isoform (Homo sapiens) (UniProt Q02297); assay: NRG1 binders on small-molecule microarrays, primary screen, psychiatric disease protein project, biochemical, small-molecule microarray, fluorescence 635/667 (AID 1075); conditions: NRG1 binding, 635 nm fluorescence, higher = more signal;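 also: score combines 667 nm spot fluorescence with signal to noise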
[7] = tested on: Neuregulin-1 EGF-like domain; assay: binders of neuregulin-1 EGF-like domain, primary screen, biochemical, small-molecule microarray, 635 nm fluorescence (AID 1081); conditions: small-molecule microarray binding, higher = more signal;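 also: binding of the protein to compounds printed on small-molecule microarray slides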
[8] = FRG1 promoter luciferase signal modulators, primary screen, FRG1 inhibition for FSHD, cell-based, C2C12 myotubes, firefly/Renilla luciferase, luminescence (AID 1084); conditions: higher = more signal, called active from +8 up or from −8 down
[9] = binders of probe aFST on microarray, primary screen, stem cell growth factor project, biochemical, small-molecule microarray, fluorescence 635/667 (AID 1086); conditions: higher = more signal;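 also: score merges 667 nm fluorescence with signal-to-noise of each printed compound spot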
[10] = binders of probe aHhip on microarray, primary screen, stem cell growth factor project, biochemical, small-molecule microarray, fluorescence 635/667 (AID 1087); conditions: higher = more signal;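 also: score merges spot fluorescence at 667nm with spot signal to noise ratio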
[11] = tested on: PRMT1 (protein arginine N-methyltransferase 1); assay: PRMT1 binders on small-molecule microarrays, primary screen, biochemical, small-molecule microarray, 635 nm fluorescence (AID 1088); conditions: small-molecule microarray binding, higher = more signal;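 also: binding of Prmt1 protein to compounds spotted on small-molecule microarray slides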
[12] = yeast growth modulation, basal conditions, primary screen, YJM789 clinical isolate, OD600, 24 h (AID 1089);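 also: growth of clinical yeast isolate S. cerevisiae YJM 789 seeded 1000 cells per well; test concentration not given here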; conditions: S. cerevisiae YJM789 growth, higher = more signal, called active from +8 up or from −8 down
[13] = fission yeast growth modulation, primary screen, strain 972, OD600, 24 h, no modulator (AID 1090);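 also: basal condition with compound alone and no growth modifier present; test concentration not given here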; conditions: S. pombe 972 growth, higher = more signal, called active from +8 up or from −8 down
[14] = S. cerevisiae growth modulation with rapamycin, primary screen, strain BY4716, OD600, 96 h (AID 1091); conditions: higher = more signal, called active from +8 up or from −8 down; also: test concentration not given here
[15] = target: Torsin-1A-interacting protein 2 (Homo sapiens) (UniProt Q8NFQ8); assay: LULL1 binders on small-molecule microarray, primary screen, cell lysate, human LULL1 lysate, 635/667 nm fluorescence (AID 1092); conditions: hLULL1 lysate binding, 635 nm fluorescence, higher = more signal;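 also: probe is lysate of COS7 cells overexpressing human LULL1; score merges per-feature 667 nm fluorescence with signal-to-noise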
[16] = E. coli growth modulation, two-sided OD650, primary screen, E. coli filamentation project, strain DRC41, 24 h (AID 1093); conditions: OD650, 24 h, higher = more signal, called active from +8 up or from −8 down;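 also: MC1000 strain lacking acrAB efflux and sulA so SOS filamentation is blocked; test concentration not given here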
[17] = small-molecule microarray binders of probe aLefty2, primary screen, biochemical, biotinylated probe, 635/667 nm fluorescence (AID 1094); conditions: higher = more signal;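 also: score merges spot fluorescence near 667 nm with spot signal-to-noise ratio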
[18] = tested on: Noggin (protein binding on small-molecule microarray); assay: Noggin binders on small-molecule microarray, primary screen, biochemical, 635/667 nm fluorescence (AID 1095); conditions: 635 nm fluorescence, higher = more signal;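 also: score merges 667 nm feature fluorescence with signal to noise over triplicate slides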
[19] = target: Neurogenic locus notch homolog protein 3 (Homo sapiens) (UniProt Q9UM47); assay: NOTCH3 binders on small-molecule microarray, primary screen, biochemical, 635/667 nm fluorescence (AID 1096); conditions: NOTCH3 binding, 635 nm fluorescence, higher = more signal
[20] = small-molecule microarray binders of probe aEGFR, primary screen, biochemical, biotinylated probe, 635/667 nm fluorescence (AID 1097); conditions: higher = more signal;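 also: probe is a biotinylated anti-EGFR antibody binding compounds printed on slides; score combines fluorescence near 667 nm and signal to noise of each spot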

Sequence of Neurogenic locus notch homolog protein 2 (Homo sapiens) (Q04721 whole entry, looked up, canonical isoform): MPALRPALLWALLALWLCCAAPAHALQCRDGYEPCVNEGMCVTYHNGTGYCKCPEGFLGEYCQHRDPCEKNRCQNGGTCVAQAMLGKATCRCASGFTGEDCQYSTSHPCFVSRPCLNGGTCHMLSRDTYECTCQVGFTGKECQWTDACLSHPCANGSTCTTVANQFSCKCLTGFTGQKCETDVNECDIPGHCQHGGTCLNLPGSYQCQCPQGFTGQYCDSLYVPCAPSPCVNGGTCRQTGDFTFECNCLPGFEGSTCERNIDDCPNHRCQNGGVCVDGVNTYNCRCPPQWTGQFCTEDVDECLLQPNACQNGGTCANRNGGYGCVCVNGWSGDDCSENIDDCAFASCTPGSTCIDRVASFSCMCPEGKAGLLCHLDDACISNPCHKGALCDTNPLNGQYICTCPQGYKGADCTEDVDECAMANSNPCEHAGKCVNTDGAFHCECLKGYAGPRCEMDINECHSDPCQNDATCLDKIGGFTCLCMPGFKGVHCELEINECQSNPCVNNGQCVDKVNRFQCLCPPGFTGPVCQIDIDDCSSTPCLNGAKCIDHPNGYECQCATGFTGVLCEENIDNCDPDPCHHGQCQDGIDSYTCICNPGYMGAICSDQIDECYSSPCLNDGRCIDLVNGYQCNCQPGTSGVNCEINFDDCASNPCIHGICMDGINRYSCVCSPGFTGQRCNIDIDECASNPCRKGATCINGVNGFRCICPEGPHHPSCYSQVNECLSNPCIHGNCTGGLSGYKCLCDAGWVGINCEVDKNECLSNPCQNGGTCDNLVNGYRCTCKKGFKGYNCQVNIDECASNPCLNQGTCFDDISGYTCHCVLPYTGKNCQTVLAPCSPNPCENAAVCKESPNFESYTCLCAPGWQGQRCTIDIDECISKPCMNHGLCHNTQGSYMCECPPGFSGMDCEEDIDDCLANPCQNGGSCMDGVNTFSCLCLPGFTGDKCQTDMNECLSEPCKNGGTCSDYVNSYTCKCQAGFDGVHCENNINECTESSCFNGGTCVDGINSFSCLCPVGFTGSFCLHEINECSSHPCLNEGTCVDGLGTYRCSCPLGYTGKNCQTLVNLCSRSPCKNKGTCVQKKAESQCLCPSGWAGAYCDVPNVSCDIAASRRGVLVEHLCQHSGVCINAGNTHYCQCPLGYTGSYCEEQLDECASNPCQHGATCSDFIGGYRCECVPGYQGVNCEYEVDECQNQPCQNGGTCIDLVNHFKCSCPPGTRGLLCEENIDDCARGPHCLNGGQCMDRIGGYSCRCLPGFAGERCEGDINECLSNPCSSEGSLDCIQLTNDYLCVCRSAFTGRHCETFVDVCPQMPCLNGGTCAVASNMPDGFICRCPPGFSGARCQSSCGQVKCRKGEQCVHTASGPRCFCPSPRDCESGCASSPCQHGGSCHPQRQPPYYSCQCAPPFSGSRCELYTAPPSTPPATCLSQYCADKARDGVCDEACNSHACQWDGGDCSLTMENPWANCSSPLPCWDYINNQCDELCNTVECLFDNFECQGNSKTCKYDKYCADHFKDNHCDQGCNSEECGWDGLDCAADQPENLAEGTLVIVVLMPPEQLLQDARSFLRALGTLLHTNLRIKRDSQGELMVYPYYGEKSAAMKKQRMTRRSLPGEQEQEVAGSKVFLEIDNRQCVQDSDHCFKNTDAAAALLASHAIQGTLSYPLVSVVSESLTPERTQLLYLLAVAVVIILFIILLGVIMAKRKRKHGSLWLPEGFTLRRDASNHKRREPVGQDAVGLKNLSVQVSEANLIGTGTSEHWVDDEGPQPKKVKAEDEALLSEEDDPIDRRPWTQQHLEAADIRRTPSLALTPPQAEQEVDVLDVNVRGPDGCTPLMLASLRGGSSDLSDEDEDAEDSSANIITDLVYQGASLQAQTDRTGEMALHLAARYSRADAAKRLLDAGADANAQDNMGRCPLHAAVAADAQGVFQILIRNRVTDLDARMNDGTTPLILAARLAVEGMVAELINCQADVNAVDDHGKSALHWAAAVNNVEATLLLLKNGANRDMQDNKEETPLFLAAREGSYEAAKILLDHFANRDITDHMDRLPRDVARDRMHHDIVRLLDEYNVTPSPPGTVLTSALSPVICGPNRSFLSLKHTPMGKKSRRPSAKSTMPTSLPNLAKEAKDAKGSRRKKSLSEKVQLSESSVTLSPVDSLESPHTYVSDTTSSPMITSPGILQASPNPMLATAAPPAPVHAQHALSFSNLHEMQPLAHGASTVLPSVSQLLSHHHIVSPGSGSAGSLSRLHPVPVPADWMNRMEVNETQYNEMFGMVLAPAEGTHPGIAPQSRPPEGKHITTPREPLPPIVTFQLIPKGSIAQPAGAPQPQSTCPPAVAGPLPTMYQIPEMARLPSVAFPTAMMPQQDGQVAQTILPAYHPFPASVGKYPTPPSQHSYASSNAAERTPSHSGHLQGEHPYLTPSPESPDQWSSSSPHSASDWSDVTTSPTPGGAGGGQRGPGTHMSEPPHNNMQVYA
Sequence of Pro-neuregulin-1, membrane-bound isoform (Homo sapiens) (Q02297 whole entry, looked up, the tested form may be a part, canonical isoform): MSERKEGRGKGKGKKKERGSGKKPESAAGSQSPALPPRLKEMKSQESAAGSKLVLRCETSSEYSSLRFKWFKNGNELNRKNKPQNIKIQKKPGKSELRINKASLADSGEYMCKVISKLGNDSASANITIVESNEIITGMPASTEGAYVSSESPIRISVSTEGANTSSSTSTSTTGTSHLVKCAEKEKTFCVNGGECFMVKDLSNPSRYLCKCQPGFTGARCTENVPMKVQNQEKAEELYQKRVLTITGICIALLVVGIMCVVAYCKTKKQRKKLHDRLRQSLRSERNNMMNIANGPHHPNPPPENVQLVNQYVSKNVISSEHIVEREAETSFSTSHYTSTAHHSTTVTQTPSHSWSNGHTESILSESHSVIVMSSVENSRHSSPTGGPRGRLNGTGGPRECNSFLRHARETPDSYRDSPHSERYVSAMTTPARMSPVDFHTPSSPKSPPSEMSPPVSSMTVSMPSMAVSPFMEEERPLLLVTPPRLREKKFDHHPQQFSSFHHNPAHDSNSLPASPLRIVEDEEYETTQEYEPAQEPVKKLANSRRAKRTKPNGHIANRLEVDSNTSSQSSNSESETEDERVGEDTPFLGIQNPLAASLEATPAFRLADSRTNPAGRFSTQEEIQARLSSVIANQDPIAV
Sequence of Torsin-1A-interacting protein 2 (Homo sapiens) (Q8NFQ8 whole entry, looked up): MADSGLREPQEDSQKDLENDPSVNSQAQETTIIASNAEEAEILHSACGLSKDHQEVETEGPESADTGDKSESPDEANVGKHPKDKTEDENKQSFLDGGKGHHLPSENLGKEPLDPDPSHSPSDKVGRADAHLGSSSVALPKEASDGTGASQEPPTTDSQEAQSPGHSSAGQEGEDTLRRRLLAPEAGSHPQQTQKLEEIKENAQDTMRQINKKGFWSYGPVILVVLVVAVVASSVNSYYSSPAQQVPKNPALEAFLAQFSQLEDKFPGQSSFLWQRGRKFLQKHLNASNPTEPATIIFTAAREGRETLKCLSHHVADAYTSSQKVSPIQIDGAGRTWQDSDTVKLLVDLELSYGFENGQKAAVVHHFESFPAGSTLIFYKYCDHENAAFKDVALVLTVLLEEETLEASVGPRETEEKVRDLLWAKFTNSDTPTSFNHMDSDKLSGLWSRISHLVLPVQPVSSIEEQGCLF

SMILES	composite z-score [1]	composite z-score [2]	composite z-score [3]	composite z-score [4]	composite z-score [5]	composite z-score [6]	composite z-score [7]	z-score [8]	composite z-score [9]	composite z-score [10]	composite z-score [11]	z-score [12]	z-score [13]	z-score [14]	composite z-score [15]	z-score [16]	composite z-score [17]	composite z-score [18]	composite z-score [19]	composite z-score [20]
CC1CC/C=C\[C@H]2OC34C=CCN(CCN5CCOCC5)C(=O)[C@H]3N(C(CO)C(C)C)C(=O)[C@@H]4C2C(=O)O1 (stereo not given in full)	-0.0695	0.949	-0.133	-0.528	-0.916	1.77	0.907	-0.363 (inactive)	-0.249	-0.069	1.42	-0.662 (inactive)	-0.145 (inactive)	-0.188 (inactive)	3.2	-0.651 (inactive)	-0.109	0.122	0.398	-0.0332
COCCOC(=O)N1C(=O)[C@@]2(c3cc(C#CCNC(N)=O)ccc31)[C@H](C(=O)Nc1nc3ccccc3s1)[C@H]1C(=O)O[C@H](c3ccccc3)[C@H](c3ccccc3)N1[C@@H]2c1ccc(O)cc1	-0.145	0.215	-0.0284	0.46	0.968	0.882	0.595	0.709 (inactive)	0.501	0.0373	1.47	1.45 (inactive)	1.16 (inactive)	1.32 (inactive)	1.35	-0.264 (inactive)	-0.103	0.939	0.986	0.0654
COc1ccc(C#Cc2ccc3c(c2)[C@]2(C(=O)N3)[C@H](c3ccccc3OCCO)N3[C@H](c4ccccc4)[C@H](c4ccccc4)OC(=O)[C@H]3[C@@H]2C(=O)NC[C@H](O)c2ccccc2)cc1	-0.38	0.203	-0.0628	0.146	1	0.698	1.27	0.621 (inactive)	0.469	0.21	1.54	2.42 (inactive)	2.18 (inactive)	2.92 (inactive)	3	2.11 (inactive)	-0.0168	1.58	1.08	0.095
CC[C@@H](O[Si](C#C[Si](C(C)C)(C(C)C)C(C)C)(C(C)C)C(C)C)c1cn([C@H](CO)Cc2ccccc2)nn1	-0.48	0.111	-0.187	0.686	0.929	0.0252	0.846	0.355 (inactive)	0.547	-0.0994	1.34	1.57 (inactive)	1.22 (inactive)	0.532 (inactive)	1.51	0.598 (inactive)	-0.232	0.715	0.907	-0.0584
CN1C(=O)C2C=CC(C(O)c3cccs3)N(N(c3ccccc3)c3ccccc3)C2C1=O (stereo not given)	-0.128	-0.493	0.0472	0.272	1.1	1.19	1.21	-0.179 (inactive)	0.379	-0.0645	1.2	1 (inactive)	0.881 (inactive)	0.571 (inactive)	2.62	-0.874 (inactive)	0.0453	0.0625	0.932	-0.17
Cc1ccc(S[C@]2(C(=O)NCCN3CCOCC3)CC(=O)N(C(C)C)[C@@H]2c2ccc(CO)cc2I)cc1	1.15	-0.158	-0.0805	-0.11	-0.521	1.69	1.35	-0.977 (inactive)	0.153	-0.166	1.5	-2.73 (inactive)	-1.75 (inactive)	-0.616 (inactive)	2.46	3.42 (inactive)	0.126	-0.889	0.0467	-0.0234
COC(=O)[C@@]1(Cc2ccc(F)cc2)[C@H]2c3cc(C(=O)N(C)C)n(Cc4ccsc4Br)c3C[C@H]2CN1C(=O)c1ccccc1	2.25	-0.3	0.915	1.01	1.83	1.88	0.529	1.94 (inactive)	2.68	3.87	-0.291	0.232 (inactive)	0.168 (inactive)	1.37 (inactive)	3.64	-1.32 (inactive)	1.38	-0.322	1.08	1.06
O=C1OCC=C[C@H]2OC34C=CCN(Cn5nnc6ccccc65)C(=O)[C@H]3N(CCO)C(=O)[C@@H]4[C@@H]12 (stereo not given in full)	0.645	1.9	-0.129	-0.749	-1.45	0.864	0.579	0.13 (inactive)	-0.406	-0.139	0.551	0.936 (inactive)	0.159 (inactive)	0.294 (inactive)	2.55	-0.55 (inactive)	-0.0368	-1.88	-0.481	-0.171
CC(C)c1ccc(NN2C(C(O)C(C)c3ccccc3)C=CC3C(=O)N(c4ccccc4)C(=O)C32)cc1 (stereo not given)	1.31	1.04	0.51	1.08	1.71	2.09	1.12	-0.632 (inactive)	1.97	-0.12	1.57	-0.202 (inactive)	0.0423 (inactive)	1.21 (inactive)	3.18	-1.28 (inactive)	0.57	0.272	1.07	0.298
COc1ccc([Si](C)(C)[C@H]2[C@H](CCO)O[C@@]3(C(=O)N(Cc4ccccc4)c4ccc(NC(=O)[C@H](C)O)cc43)[C@@H]2C)cc1	-0.0382	0.394	-0.0653	1.12	0.855	0.638	1.18	-3.18 (inactive)	0.239	0.126	1.44	2.75 (inactive)	0.215 (inactive)	5.82 (inactive)	2.24	0.25 (inactive)	0.0092	-0.227	0.149	0.148
